S2 tox = Viability Counterscreen for Primary qHTS for Inhibitors of ATXN expression; hit rate 0.49% among 400,000; AID 651635, 2014; S2 cells (HEK-293 line with an ATXN2-luciferase reporter) viability, CellTiter-Fluor protease fluorescence, 24 h; Potency, µM (top dose mostly 56.7 µM), hits mostly cytotoxic; note: nearly all actives have a fitted effect of over 40% in size
VP16 counter = VP16 counterscreen qHTS for inhibitors of ROR gamma transcriptional activity; hit rate 3.5% among 310,000; Drosophila S2 Gal4-VP16 UAS-luciferase, luminescence, 20 h; Potency, µM (doses to about 53.6 µM), without a hit: top-dose activity, negative = inhibition, hits mostly inhibitors;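 note: Gal4-VP16 expression switched on by copper sulfate through the metallothionein promoter; % is set by controls: 0 for no effect and ±100 for the full control effect; nearly all actives have a fitted effect of over 50% in size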
RORgamma inh = qHTS for inhibitors of ROR gamma transcriptional activity; Nuclear receptor ROR-gamma (Mus musculus), P51450; Drosophila S2 Gal4-RORgamma UAS-luciferase reporter, 20 h; Potency, µM (titrated, usually from 53.6 µM), for the others: top-dose activity change, negative = inhibition, hits mostly inhibitors; hit rate 5.4% among 310,000; note: % is set by controls: 0 for no effect and ±100 for the full control effect; nearly all actives have a fitted effect of over 60% in size
Target sequence (P51450 whole entry, looked up, the tested form may be a part): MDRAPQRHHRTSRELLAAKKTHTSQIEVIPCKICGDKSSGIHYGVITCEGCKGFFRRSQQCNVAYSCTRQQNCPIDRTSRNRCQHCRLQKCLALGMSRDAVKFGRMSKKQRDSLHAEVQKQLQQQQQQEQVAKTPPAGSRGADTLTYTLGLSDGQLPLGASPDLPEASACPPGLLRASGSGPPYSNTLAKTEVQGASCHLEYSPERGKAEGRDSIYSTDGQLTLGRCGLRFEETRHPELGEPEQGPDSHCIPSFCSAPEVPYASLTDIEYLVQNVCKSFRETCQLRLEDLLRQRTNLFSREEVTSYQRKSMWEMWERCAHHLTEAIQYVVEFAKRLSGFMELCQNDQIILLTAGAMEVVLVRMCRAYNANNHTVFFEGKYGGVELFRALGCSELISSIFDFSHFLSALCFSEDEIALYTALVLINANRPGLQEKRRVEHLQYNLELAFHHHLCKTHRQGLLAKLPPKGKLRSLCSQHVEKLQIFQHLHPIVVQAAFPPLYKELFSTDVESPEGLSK
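Compounds are pin-transferred onto Drosophila Schneider cells expressing a copper-inducible Gal4–ROR gamma transactivation domain fusion. After 1 hr, copper sulfate is added to 700 uM final; luciferase is read 20 hr later.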
HepG2 viability = qHTS for Inhibitors of TGF-b: Cytotox Counterscreen. HepG2 CAGA-GFP viability, ATP luminescence, 18 h. Potency, µM (doses to about 46.1 µM), for the others: top-dose activity change, negative = cytotoxicity, hits mostly cytotoxic. hit rate 0.76% among 410,000. AID 588856, 2011
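CellTiter-Glo luminescence gave cytotoxicity after 18 hours at 37 degrees C. The cells were HepG2 CAGA-GFP in 1% FBS DMEM, stimulated with 500 pg/mL TGF-beta after compound addition. %Activity was normalised to no-cell wells (complete cell-killing) and DMSO (no toxicity), and curves were fitted and classified.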
TGFb SMAD3 inh = qHTS for Inhibitors of TGF-b | HepG2 CAGA-GFP TGF-b/SMAD3 reporter, GFP fluorescence, 18 h; TGF-beta stimulated, 500 pg/mL final | Potency, µM (doses to about 46.1 µM), for inactives: top-dose activity, negative = inhibition, hits mostly inhibitors | hit rate 1.2% among 410,000; note: % is set by controls: 0 for no effect and ±100 for the full control effect; nearly all actives have a fitted effect of over 65% in size
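First, reporter cells (HEPG2 CAGA-GFP) rested 2 h at 37 degrees C. Next, compounds were pinned in and TGF-beta added to 500 pg/mL final. After 18 h, GFP was imaged per cell and summed per well.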
ATXN2 expr inh = Primary qHTS for Inhibitors of ATXN expression | hit rate 0.72% among 360,000 | HEK-293 ATXN2-luciferase reporter, luminescence, 24 h | Potency, µM (doses to about 57 µM), without a hit: at the top dose activity change, negative = inhibition, hits mostly inhibitors | AID 1745845, 2022; note: % is set by controls: 0 for no effect and ±100 for the full control effect; nearly all actives have a fitted effect of over 55% in size
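qHTS (up to 57 uM final) was run with 24 h compound exposure of reporter cells at 37 °C. Each well was multiplexed: SteadyGlo luminescence measured ATXN2-luciferase expression after a fluorogenic Gly-Phe-AFC viability readout (25 uM final).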
Numbers without * were called inactive; i = inactive; ? = inconclusive; nt = no result shown; ! = repeats disagree; [ ] = dose if it differs, or a comment. Hits are enriched below; roughly 6.3% of the tested compounds scored in any of these assays. Calls come from the whole dose curve; as a rule, active = well fitted curve in the direction sought with a large enough effect; inconclusive = small, poorly fitted or top-dose-only effect, or another doubt; inactive = no such curve, though single readings can be large; an effect the other way counts as inactive or inconclusive. Potency is the fitted concentration of half-maximal effect.

SMILES | S2 tox | VP16 counter | RORgamma inh | HepG2 viability | TGFb SMAD3 inh | ATXN2 expr inh
CCCCCCCC[N+](C)(C)CCCCCCCC | i | nt | nt | nt | nt | nt
COc1ccc(/C=N\NC(=O)c2c(C)nc3ccc(Br)cn23)cc1 | i | -102% | 10µM* | 6% | -15% | nt
COc1ccc(-n2cc(-c3ccc(Cl)cc3)[nH]c2=S)cc1 | i | 4% | -42% | 20% | -22% | nt
c1ccc2c(c1)nnn2Cn1nnc2ccccc21 | i | nt | nt | -1% | 0% | nt
O=[N+]([O-])c1ccc(/C=N/n2cnc3ccccc32)s1 | nt | ? | -36% | 8.9µM* | ? | ?
CCCc1c(OCCCCc2nn[nH]n2)ccc(C(C)=O)c1O | i | 13µM*! | ? | -21% | -1% | -17%
Cc1cccc(-n2ncc3c2CCCC3NC(=O)Cc2c(C)noc2C)c1C (centres undefined) | i | 10µM* | 20% | 6% | 1% | -19%
C=C(C)Cn1c(-c2ccccc2)nc2ccccc21 | i | ? | 14µM* | -32% | -1% | 73%
CCc1ccc(OCc2n[nH]c(=S)n2Cc2ccccc2)cc1 | i | -2% | -2% | -28% | ? | -12%
c1ccc(C2=NNC(=NCc3ccc4c(c3)OCO4)SC2)cc1 | i | ? | ? | 1% | -2% | 35%
O=C(Nc1nc(-c2ccccc2Cl)cs1)c1cccnc1 | i | 5% | 18% | 1% | -29% | -4%
C=CCNC(=S)N1CCN(c2ccccc2Cl)CC1 | i | 8% | -24% | -28% | ? | nt
CCOC(=O)c1c(NC(=O)c2cc(OCC)c(OCC)c(OCC)c2)sc2c1CCCCC2 | nt | nt | nt | 2% | -3% | nt
CCN(CC)C(=O)C1=C(C)N(CCCN2CCCC2=O)C(=O)C(CC(=O)NCCN2CCOCC2)C1 (centres undefined) | i | nt | nt | 2% | 2% | 10%
Cn1c(=O)c(C(=O)NNC(=O)c2ccc(Br)cc2)c(O)c2ccccc21 | ? | ? | ? | -44% | 7.1µM* | -11%
CCC[C@@]1(CCc2ccccc2)CC(O)=C([C@H](CC)c2cccc(NS(=O)(=O)c3ccc(C(F)(F)F)cn3)c2)C(=O)O1 | i | nt | nt | nt | nt | nt
COc1ccc(-c2nc(Cn3c(SCc4ccc(C)cc4)nc4cccnc43)c(C)o2)cc1OC | nt | nt | nt | -32% | 10µM* | nt
COc1ccc(-c2cnn3c(N)c(S(=O)(=O)c4ccccc4)cnc23)cc1 | i | 5.6µM* | 2.8µM* | -2% | -17% | 5%
Cc1cc(=O)oc2c(N)nccc12 | 35µM* | nt | nt | -112% | ? | ?
COc1cc2c(cc1OC)C(C)N(C(=O)c1cc3c(=O)oc4ccc(C)cc4c3s1)CC2 (centres undefined) | i | -21% | 10µM* | -2% | 12% | 3%
S=C(NCc1ccccc1Cl)NC1CCCC1 | i | 8.9µM* | 6.3µM* | -2% | -14% | nt
COCCNC(=O)/C(C#N)=C/C=C/c1ccccc1[N+](=O)[O-] | ? | -16% | 13µM* | -7% | 20µM* | ?
COc1cccc(Oc2cn[nH]c2-c2ccc(OC)cc2O)c1 | i | 13µM* | 7.1µM* | -36% | ? | -11%
COc1cccc(Oc2cn[nH]c2-c2ccc(O)cc2O)c1 | i | ? | ? | -23% | -4% | 2%
CCOC(=O)c1c(Nc2cccc(C(=O)OC)c2)nnc(-c2ccccc2)c1-c1ccccc1 | i | nt | nt | -17% | -1% | -1%
SMILES | S2 tox | VP16 counter | RORgamma inh | HepG2 viability | TGFb SMAD3 inh | ATXN2 expr inh
Cc1ccnc(NC(=O)Nc2ccc(F)cc2)c1 | i | -14% | ? | -21% | ? | 68%
N#C/C(=C/c1ccc(Sc2nc3ccccc3[nH]2)o1)c1cccc(Br)c1 | ? | ? | ? | 0% | 23% | ?
COc1cc(CCCN2C(N)=NC[C@@H]2Cc2ccccc2)cc(OC)c1OC | i | 5% | -2% | 6% | ? | 9%
CCc1ccc(NC(=S)NC2CC3CCCC(C2)N3Cc2cccs2)cc1 (centres undefined) | i | 13µM* | 2µM* | -15% | -16% | -36%
Cc1nn(C)c(Cl)c1CN1CCOc2ccc(CN3CCC(Oc4cccnc4)CC3)cc2C1 | i | nt | nt | nt | nt | nt
CC(C)c1cc(C(C)C)c(S(=O)(=O)N2CCNCC2)c(C(C)C)c1 | i | nt | nt | -138% | ? | -39%
CCOc1cc(/C=N/Nc2nc(=O)[nH]nc2C)ccc1O | i | -30% | 8.9µM* | -21% | 19% | 0%
COc1ccc(NC(=O)CSc2nnc3scc(-c4ccc(Cl)cc4)n23)cc1 | i | nt | nt | -19% | -2% | -14%
COc1ccc(Cl)c(Cn2cnc3c(cnn3C(C)(C)C)c2=O)c1 | nt | nt | nt | -16% | -23% | nt
CC1=CN2C(=N)/C(=C/c3ccco3)C(=O)N=C2S1 | i | 16µM* | ? | -70% | -25% | 72%
CCOC(=O)C(C)(C)Sc1ncnc2nc[nH]c12 | i | 4% | -5% | -3% | ? | 10%
O=C(CSCc1ccco1)Nc1cc(C(F)(F)F)ccc1N1CCOCC1 | i | -1% | -9%[10 µM] | -15% | 25% | 2%
CCNC(=S)N=Nc1c(O)n(Cc2ccc(Cl)cc2)c2ccccc12 | ? | ? | 4.5µM* | 11% | 23% | -7%
S=C(NCCSCc1ccc(Cl)cc1)Nc1ccccc1 | i | 11µM* | 2.5µM* | -12% | ? | -7%
O=C(CC[C@H]1O[C@@H](n2ccc(=O)[nH]c2=O)[C@H](O)[C@@H]1O)N[C@H](Cc1ccccc1)C(=O)NCC1CCCCC1 | i | nt | nt | 1% | 5% | 5%
COc1ccc(NC(=S)NC(=O)/C=C/c2ccco2)c(OC)c1 | i | 13µM* | 13µM* | -23% | -11% | 2%
COc1ccc(-c2cc3ccccc3oc2=O)cc1 | i | nt | nt | -59% | -11% | 26%
O=C(NC(NNc1ccc([N+](=O)[O-])cc1)(C(F)(F)F)C(F)(F)F)c1ccc(Cl)cc1 | i | ? | 16µM* | -5% | ? | ?
Cc1cccc(N2C(=O)CCSC23C(=O)N(Cc2ccc(F)cc2)c2ccccc23)c1 (centres undefined) | nt | nt | nt | 18µM* | ? | nt
CCOC1=C2CN(S(=O)(=O)c3ccc(C)cc3)[C@H](c3cccc(Cl)c3)C[C@@H]2N(S(=O)(=O)c2ccccc2[N+](=O)[O-])[C@H](c2ccccc2)C1 | i | nt | nt | -8% | -21% | 5%
Cc1ccc2nc(NC(=O)CCCC(=O)O)sc2c1 | i | 0.79µM* | 1.1µM* | -54% | 19% | nt
Cc1c(Cl)cccc1-n1c(SCC(=O)NCc2ccccc2)nc2n[nH]c(C)c2c1=N | nt | nt | nt | -60% | 11µM* | nt

Screening results (PubChem BioAssay)
